The target in assay [1] is Calcium/calmodulin-dependent protein kinase type II subunit alpha (Homo sapiens) (UniProt Q9UQM7). To be noted: at 1 µM.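 Note: reported value is a mean percent inhibition of CAMK2A.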
Assay [2] has as its target Calcium/calmodulin-dependent protein kinase type II subunit delta (Homo sapiens) (UniProt Q13557). To be noted: at 0.1 µM.
For assay [3] the target is unchanged. The following applies: at 1 µM.
For assay [4], the target named is T1, Calcium/calmodulin-dependent protein kinase type IV (Homo sapiens) (UniProt Q16566).
T1 sequence (whole entry): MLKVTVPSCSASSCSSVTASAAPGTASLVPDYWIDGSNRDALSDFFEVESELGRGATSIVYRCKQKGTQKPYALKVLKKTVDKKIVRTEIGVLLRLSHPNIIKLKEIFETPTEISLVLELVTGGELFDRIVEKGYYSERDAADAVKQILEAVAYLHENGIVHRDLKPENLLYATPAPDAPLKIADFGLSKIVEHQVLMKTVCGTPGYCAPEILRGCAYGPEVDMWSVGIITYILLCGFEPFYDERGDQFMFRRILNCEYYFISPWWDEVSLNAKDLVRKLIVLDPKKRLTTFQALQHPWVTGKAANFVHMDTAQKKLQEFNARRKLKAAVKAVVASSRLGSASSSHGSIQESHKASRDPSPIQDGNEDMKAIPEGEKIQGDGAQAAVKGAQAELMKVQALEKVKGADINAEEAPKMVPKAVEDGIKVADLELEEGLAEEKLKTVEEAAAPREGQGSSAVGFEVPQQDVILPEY
The following applies: at 0.1 µM.

Assay [5] has as its target T1, Calcium/calmodulin-dependent protein kinase type IV (Homo sapiens). To be noted: at 1 µM.
For assay [6], the target named is T2, Serine/threonine-protein kinase Chk1 (Homo sapiens) (UniProt O14757).
T2 sequence (whole entry): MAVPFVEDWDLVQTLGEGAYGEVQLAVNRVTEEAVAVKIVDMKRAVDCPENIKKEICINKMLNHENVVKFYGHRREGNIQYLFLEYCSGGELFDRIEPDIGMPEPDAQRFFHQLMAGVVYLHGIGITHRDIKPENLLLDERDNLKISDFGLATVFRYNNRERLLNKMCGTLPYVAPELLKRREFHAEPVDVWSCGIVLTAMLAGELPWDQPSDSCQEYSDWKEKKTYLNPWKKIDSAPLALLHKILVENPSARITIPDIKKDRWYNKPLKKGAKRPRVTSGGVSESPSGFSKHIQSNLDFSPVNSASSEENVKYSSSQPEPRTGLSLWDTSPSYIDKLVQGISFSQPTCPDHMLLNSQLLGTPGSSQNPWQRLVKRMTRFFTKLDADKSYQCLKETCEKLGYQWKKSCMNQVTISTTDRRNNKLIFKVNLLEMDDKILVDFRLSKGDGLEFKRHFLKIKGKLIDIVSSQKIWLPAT
The following applies: at 0.1 µM.

Assay [7] deals with T2, Serine/threonine-protein kinase Chk1 (Homo sapiens). To be noted: at 1 µM.
The target in assay [8] is Serine/threonine-protein kinase Chk2 (Homo sapiens) (UniProt O96017). The following applies: at 0.1 µM.
Serine/threonine-protein kinase Chk2 (Homo sapiens), sequence (O96017 whole entry): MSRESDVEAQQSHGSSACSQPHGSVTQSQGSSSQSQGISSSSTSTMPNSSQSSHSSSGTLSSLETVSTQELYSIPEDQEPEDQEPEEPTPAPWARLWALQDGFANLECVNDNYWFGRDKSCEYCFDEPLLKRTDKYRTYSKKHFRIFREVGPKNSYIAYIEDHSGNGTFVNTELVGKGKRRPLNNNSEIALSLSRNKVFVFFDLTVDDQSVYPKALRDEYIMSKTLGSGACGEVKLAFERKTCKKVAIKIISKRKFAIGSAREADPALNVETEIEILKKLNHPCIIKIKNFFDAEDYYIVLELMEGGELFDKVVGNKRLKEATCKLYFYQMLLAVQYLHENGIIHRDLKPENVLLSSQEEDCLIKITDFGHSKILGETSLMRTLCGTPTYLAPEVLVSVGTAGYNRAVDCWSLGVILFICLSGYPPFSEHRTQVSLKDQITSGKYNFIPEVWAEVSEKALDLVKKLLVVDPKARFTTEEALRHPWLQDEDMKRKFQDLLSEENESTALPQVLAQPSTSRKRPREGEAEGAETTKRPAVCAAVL
The target is the same in assay [9]. The following applies: at 1 µM.
Assay [10] deals with Death-associated protein kinase 1 (Homo sapiens) (UniProt P53355). To be noted: at 0.1 µM.
Death-associated protein kinase 1 (Homo sapiens), sequence (P53355 whole entry, looked up): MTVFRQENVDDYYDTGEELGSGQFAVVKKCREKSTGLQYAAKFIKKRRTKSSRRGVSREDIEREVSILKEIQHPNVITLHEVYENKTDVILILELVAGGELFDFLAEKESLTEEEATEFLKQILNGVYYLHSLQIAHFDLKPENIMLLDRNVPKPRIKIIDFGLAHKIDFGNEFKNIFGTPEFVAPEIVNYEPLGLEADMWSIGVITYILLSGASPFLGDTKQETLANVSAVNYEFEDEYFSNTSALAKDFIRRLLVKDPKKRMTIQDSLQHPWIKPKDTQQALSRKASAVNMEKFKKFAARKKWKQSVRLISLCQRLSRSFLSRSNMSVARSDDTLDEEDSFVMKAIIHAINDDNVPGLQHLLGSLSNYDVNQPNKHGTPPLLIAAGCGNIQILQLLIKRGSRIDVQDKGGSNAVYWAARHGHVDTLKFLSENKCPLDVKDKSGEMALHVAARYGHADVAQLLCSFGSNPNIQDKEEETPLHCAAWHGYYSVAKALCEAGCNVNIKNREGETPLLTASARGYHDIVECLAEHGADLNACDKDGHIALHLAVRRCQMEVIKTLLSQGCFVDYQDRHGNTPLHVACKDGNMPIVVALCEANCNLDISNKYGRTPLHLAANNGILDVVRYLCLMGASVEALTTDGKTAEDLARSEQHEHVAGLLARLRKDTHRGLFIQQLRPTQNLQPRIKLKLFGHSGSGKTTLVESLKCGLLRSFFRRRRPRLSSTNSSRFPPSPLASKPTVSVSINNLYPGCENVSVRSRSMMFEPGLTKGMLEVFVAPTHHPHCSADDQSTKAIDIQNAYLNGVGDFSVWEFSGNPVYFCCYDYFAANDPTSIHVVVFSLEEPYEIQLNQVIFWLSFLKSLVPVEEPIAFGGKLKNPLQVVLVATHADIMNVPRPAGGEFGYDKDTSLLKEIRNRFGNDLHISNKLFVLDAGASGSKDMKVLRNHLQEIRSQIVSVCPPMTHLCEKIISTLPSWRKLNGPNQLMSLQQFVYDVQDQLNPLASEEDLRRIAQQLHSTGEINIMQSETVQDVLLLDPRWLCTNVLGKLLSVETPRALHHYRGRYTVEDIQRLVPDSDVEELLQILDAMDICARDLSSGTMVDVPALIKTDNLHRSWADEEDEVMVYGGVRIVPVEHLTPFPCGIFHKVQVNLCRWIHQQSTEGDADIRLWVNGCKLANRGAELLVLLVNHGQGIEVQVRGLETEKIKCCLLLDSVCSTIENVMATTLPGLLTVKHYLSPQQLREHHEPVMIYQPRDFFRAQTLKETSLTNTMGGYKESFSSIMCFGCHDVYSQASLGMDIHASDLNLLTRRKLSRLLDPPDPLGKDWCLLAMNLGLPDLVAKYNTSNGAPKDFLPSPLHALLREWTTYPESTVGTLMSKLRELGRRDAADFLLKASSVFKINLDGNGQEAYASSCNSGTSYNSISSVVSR

Usually inhibition stands for the relative decrease from the control value, in per cent.

Calcium/calmodulin-dependent protein kinase type II subunit alpha (Homo sapiens), sequence (Q9UQM7 whole entry): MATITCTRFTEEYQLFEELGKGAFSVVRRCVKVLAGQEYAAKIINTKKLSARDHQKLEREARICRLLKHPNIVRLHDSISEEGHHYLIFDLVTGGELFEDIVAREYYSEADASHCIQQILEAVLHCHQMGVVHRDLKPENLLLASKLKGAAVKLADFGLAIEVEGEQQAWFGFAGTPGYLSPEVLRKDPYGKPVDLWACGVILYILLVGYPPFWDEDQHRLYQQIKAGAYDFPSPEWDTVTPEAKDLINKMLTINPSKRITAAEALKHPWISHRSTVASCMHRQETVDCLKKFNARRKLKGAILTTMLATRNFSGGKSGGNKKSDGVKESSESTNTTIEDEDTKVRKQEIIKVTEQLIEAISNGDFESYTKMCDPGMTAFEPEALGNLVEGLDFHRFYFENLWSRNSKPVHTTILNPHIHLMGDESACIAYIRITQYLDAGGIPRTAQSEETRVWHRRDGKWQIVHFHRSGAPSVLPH
Calcium/calmodulin-dependent protein kinase type II subunit delta (Homo sapiens), sequence (Q13557 whole entry): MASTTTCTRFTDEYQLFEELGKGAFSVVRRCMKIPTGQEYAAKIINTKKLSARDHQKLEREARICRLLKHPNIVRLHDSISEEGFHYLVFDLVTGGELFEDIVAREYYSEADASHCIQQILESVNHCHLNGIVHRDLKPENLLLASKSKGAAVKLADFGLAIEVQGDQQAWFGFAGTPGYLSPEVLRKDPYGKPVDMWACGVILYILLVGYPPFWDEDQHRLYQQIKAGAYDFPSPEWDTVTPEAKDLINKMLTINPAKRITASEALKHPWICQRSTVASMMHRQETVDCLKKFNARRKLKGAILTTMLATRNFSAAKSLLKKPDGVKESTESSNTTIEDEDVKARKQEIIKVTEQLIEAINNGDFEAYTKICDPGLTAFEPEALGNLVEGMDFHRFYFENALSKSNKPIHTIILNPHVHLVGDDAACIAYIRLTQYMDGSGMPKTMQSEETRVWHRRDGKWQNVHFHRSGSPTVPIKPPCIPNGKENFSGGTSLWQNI

As to `CC1=C(C(=O)Nc2ccc3[nH]ncc3c2)C(c2ccc3ccccc3c2)CC(=O)N1` (stereo not drawn), the inhibition was determined as 0.99% in assay [1]; 0.33% in assay [2]; 3.19% in [3]; 1.12% in assay [4]; 0.1% in [5]; 0.95% in assay [6]. For the same compound, the inhibition in [7] stood at 3.91%; in assay [8], 1.29%; in assay [9], 4.21%; in assay [10] it was 0.55%.

As for `COc1cccc(-n2ncc3c(N/N=C/c4cccc(F)c4)ncnc32)c1`, the inhibition in assay [1] was 2.7%; in [2], 2.52%; in [3] it was 16.1%; in assay [4], 0.94%; in assay [5], 1.12%; in assay [6], 1.95%. Further, the inhibition in assay [7] is 3.28%; in assay [8], 1.45%; in [9], 1.6%; in assay [10], -0.52%.

As to `CCn1c(-c2nonc2N)nc2ccncc21`, the inhibition came to 6.48% in assay [1]; 2.32% in [2]; 4.41% in assay [3]; 0.03% in assay [4]; 1.1% in [5]; 1.89% in assay [6]. The inhibition in assay [7] was 0.17%; in assay [8], 1.09%; in [9] it was 1.49%; in assay [10], 1.08%.

For the compound `CCn1c(-c2nonc2N)nc2c(N3CCCC3)nccc21`, the inhibition is -3.88% in [1]; -2.38% in [2]; -0.97% in assay [3]; -0.74% in assay [4]; -0.33% in [5]; 2.68% in assay [6]. Besides, the inhibition is 0.57% in assay [7], -2.44% in [8], -2.51% in assay [9] and 0.86% in assay [10].

Consider `NC(=O)c1ccc(-c2nc(-c3ccccn3)c(-c3ccc4c(c3)OCO4)[nH]2)cc1`, for which the inhibition in [1] is 3.33%; in assay [2], 1.17%; in assay [3], 1.87%; in assay [4] it was 0.57%; in assay [5], 0.4%; in [6], -1.44%. Also, the inhibition in [7] worked out at 2.65%; in [8], 1.07%; in assay [9], 1.89%; in assay [10] it was 2.4%.

In the case of `Nc1nc(-c2ccc3c(c2)C(=Cc2cc(Br)c(O)c(Br)c2)C(=O)N3)cs1`, the inhibition is -3.05% in [1]; -2.31% in assay [2]; -1.31% in assay [3]; -0.65% in [4]; -2.75% in assay [5]; 3.04% in [6]. For the same compound, the inhibition is 1.34% in assay [7], -2.92% in assay [8], 0.55% in assay [9] and 0.32% in assay [10].

For the compound `Fc1cccc(COc2ccc(Nc3ncnc4sc(-c5cccs5)cc34)cc2Cl)c1`, the inhibition in assay [1] was -2.43%; in assay [2], -0.89%; in [3], 1.53%; in [5], -0.72%; in assay [6] it was -6.44%; in [7] it was -5.05%. In addition, the inhibition was -6.31% in [8], -6.27% in assay [9] and -9.21% in assay [10].

With `COc1cc2c(cc1Nc1nc(N3CCc4ccccc43)c3cc[nH]c3n1)N(C(=O)CN(C)C)CC2`, the inhibition was found to be 4.08% in assay [1]; 3.43% in [2]; 2.99% in assay [3]; 2.17% in assay [4]; 3.69% in assay [5]; 0.15% in assay [6]. The inhibition in [7] stood at 3.74%; in [8] it was 1.34%; in assay [9] it was 7.08%; in assay [10], 2.95%.

In the case of `c1cnn2ncc(-c3ccnc(Nc4ccc5c(c4)OCCO5)n3)c2c1`, the inhibition in assay [1] turned out to be 15.3%; in [2], 7.61%; in assay [3] it was 35.7%; in assay [4] it was 0.39%; in assay [5] it was 1.89%; in assay [6] it was 0.16%. Moreover, the inhibition in [7] is 6.81%; in assay [8], 2.96%; in assay [9], 9.21%; in [10] it was 3.38%.

On to `COc1cc(C=NNc2ncnc3c2cnn3-c2ccccc2)ccc1O`, for which the inhibition in [1] is 5.31%; in [2], 3.65%; in assay [3], 12.4%; in assay [4] it was -0.28%; in [5], -1.35%; in assay [6] it was -2.23%. For the same compound, the inhibition is -2.87% in assay [7], -3.59% in [8], -0.98% in [9] and -5.64% in assay [10].

Regarding `NS(=O)(=O)c1cccc(-c2ccc3c(NC(=O)C4CC4)n[nH]c3c2)c1`, the inhibition in [1] was -3.57%; in assay [2], -2.03%; in [3] it was -1.61%; in assay [4], -0.79%; in [5], -1.58%; in [6], 3.4%. The inhibition in assay [7] was 2.13%; in assay [8], -2.9%; in assay [9] it was -2.43%; in [10], 1.4%.

On to `CCc1cccc(NC(=O)Nc2ccc(Oc3ccc4nc(NC(=O)OC)[nH]c4c3)cc2)c1`, for which the inhibition in [1] was 3.77%; in assay [2], 1.51%; in assay [3] it was 2.63%; in assay [4], 0.16%; in assay [5], -2.32%; in [7], -6.72%. Also, the inhibition in assay [8] is -4.84%; in assay [9], -2.63%; in assay [10], -5.09%.

Take `Nc1nc(-c2ccccn2)c(-c2ccc3ncccc3n2)s1`: the inhibition in assay [1] is 2.01%; in assay [2], 0.62%; in assay [3] it was 2.75%; in assay [4] it was -0.73%; in assay [5] it was -1.69%; in assay [6], 4.2%. Also, the inhibition in assay [7] was 6.33%; in assay [8] it was 2.16%; in assay [9], 4.44%; in assay [10], 4.05%.

With `Cc1ccc(NC(=O)c2ccnc(N3CCCC3)c2)cc1-c1ccc(C(=O)NCC2CC2)cc1`, the inhibition in assay [1] is 5.72%; in assay [2], 4.6%; in assay [3], 7.16%; in assay [4] it was -0.3%; in assay [5], 2.35%; in [6] it was 3.53%. For the same compound, the inhibition came out at 7.14% in [7], 3.26% in assay [8], 4.85% in assay [9] and 2.4% in assay [10].

As for `CC(=O)Nc1cccc(C#Cc2cncnc2Nc2ccc(OCc3cccc(F)c3)c(Cl)c2)n1`, the inhibition was 1.27% in assay [1]; -0.74% in assay [2]; -2.74% in assay [3]; -4.11% in [4]; -7.03% in assay [5]; 7.14% in [6]. The inhibition in assay [7] amounted to 5.32%; in assay [8], 3.3%; in assay [9], 4.37%; in assay [10] it was 7.49%.

For `CN1CCC(C(=O)Nc2n[nH]c3nnc(-c4ccccc4)cc23)CC1`, the inhibition in assay [1] is 3.81%; in assay [2], 3.23%; in assay [3], 3.34%; in assay [4], -0.65%; in assay [5] it was -2.3%; in assay [6] it was -2.79%. The inhibition in assay [7] was -0.12%; in [8], -1.11%; in assay [9], 3.84%; in assay [10], -2.19%.

Consider `CS(=O)(=O)CCNCc1ccc(-c2ccc3ncnc(Nc4ccc(OCc5cccc(F)c5)c(C(F)(F)F)c4)c3c2)o1`, for which the inhibition in assay [1] is 3.37%; in assay [2], 3.17%; in assay [3], 2.68%; in [4] it was 0.52%; in assay [5], -0.06%; in [6], 8.99%. For the same compound, the inhibition in [7] was 11.5%; in [8], 6.84%; in assay [9] it was 7.75%; in assay [10], 11.7%.

(Values after ChEMBL document CHEMBL1961873, “Compounds: GSK PKIS; Assays: Nanosyn kinase panel” (2012).)
